Test results: PubChem BioAssay AID1159580 (chemical genetic matrix, 2015)
In all, about 5,500 compounds went through this assay and about 2,000 (36%) were called active. Another 18% or so got no clear call; they are omitted. No stated cut-off is given here; in the data, active means normalized growth mostly below about 0.91 (no sharp cut-off); inconclusive means no clear call, values can overlap the other calls; inactive means mostly above about 0.92. Some of the results follow.

Test: chemical genetic growth profiling, strain panel (AID 1159580);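 further: tested at 20 µM; growth read once vehicle control cultures reached saturation at 30 °C; 1 = growth at the plate median or of vehicle wells; lower values mean less growth of the strain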
Details: growth OD

Measured: normalized growth

OC[C@H]1O[C@@H](O[C@@H]2[C@@H](CO)O[C@](O)(CO)[C@H]2O)[C@H](O)[C@@H](O)[C@H]1O
inactive: S. cerevisiae deletion strains, locus YKL009W, strain mrt4, active compounds read low 1 | S. cerevisiae deletion strains, locus YKL068W, active compounds read low 0.987 | S. cerevisiae deletion strains, locus YKL085W, strain MDH1 (second series), active compounds read low 0.976 | S. cerevisiae deletion strains, locus YKL085W, strain MDH1, active compounds read low 0.976 | S. cerevisiae deletion strains, locus YKL160W, strain elf1, active compounds read low 1 | S. cerevisiae deletion strains, locus YKR001C, strain vps1, active compounds read low 1.01 | S. cerevisiae deletion strains, locus YKR026C, strain gcn3, active compounds read low 1.01 | S. cerevisiae deletion strains, locus YKR091W, strain srl3, active compounds read low 1.01 | S. cerevisiae deletion strains, locus YLL001W, strain dnm1, active compounds read low 0.999 | S. cerevisiae deletion strains, locus YLL026W, active compounds read low 1.01 | S. cerevisiae deletion strains, locus YLL041C, strain sdh2, active compounds read low 1.01 | S. cerevisiae deletion strains, locus YLR027C, strain aat2, active compounds read low 1.01 | S. cerevisiae deletion strains, locus YLR039C, strain RIC1, active compounds read low 0.968 | S. cerevisiae deletion strains, locus YLR058C, strain SHM2, active compounds read low 0.986 | S. cerevisiae deletion strains, locus YLR102C, strain apc9, active compounds read low 0.981 | S. cerevisiae deletion strains, locus YLR113W, strain HOG1, active compounds read low 1.02 | S. cerevisiae deletion strains, locus YLR221C, strain rsa3, active compounds read low 1 | S. cerevisiae deletion strains, locus YLR258W, strain gsy2, active compounds read low 0.998 | S. cerevisiae deletion strains, locus YLR262C, strain YPT6 (second series), active compounds read low 1.03 | S. cerevisiae deletion strains, locus YLR262C, strain YPT6, active compounds read low 1.03 | S. cerevisiae deletion strains, locus YLR268W, strain sec22, active compounds read low 0.972 | S. cerevisiae deletion strains, locus YLR320W, strain mms22, active compounds read low 0.996 | S. cerevisiae deletion strains, locus YLR330W, strain CHS5, active compounds read low 0.994 | S. cerevisiae deletion strains, locus YLR342W, strain FKS1 (second series), active compounds read low 0.994 | S. cerevisiae deletion strains, locus YLR342W, strain FKS1, active compounds read low 1.02 | S. cerevisiae deletion strains, locus YLR357W, strain rsc2, active compounds read low 0.995 | S. cerevisiae deletion strains, locus YLR370C, strain arc18, active compounds read low 1.02 | S. cerevisiae deletion strains, locus YLR371W, strain rom2, active compounds read low 0.974 | S. cerevisiae deletion strains, locus YLR384C, strain iki3, active compounds read low 1.01 | S. cerevisiae deletion strains, locus YLR418C, strain cdc73, active compounds read low 0.954 | S. cerevisiae deletion strains, locus YML016C, strain PPZ1, active compounds read low 0.993 | S. cerevisiae deletion strains, locus YML032C, strain rad52, active compounds read low 0.988 | S. cerevisiae deletion strains, locus YML120C, strain ndi1, active compounds read low 0.99 | S. cerevisiae deletion strains, locus YML124C, strain tub3, active compounds read low 1 | S. cerevisiae deletion strains, locus YMR058W, strain fet3, active compounds read low 1.01 | S. cerevisiae deletion strains, locus YMR078C, strain ctf18, active compounds read low 0.959 | S. cerevisiae deletion strains, locus YMR125W, strain sto1, active compounds read low 0.996 | S. cerevisiae deletion strains, locus YMR129W, active compounds read low 1.01 | S. cerevisiae deletion strains, locus YMR205C, strain PFK2, active compounds read low 1.03 | S. cerevisiae deletion strains, locus YMR223W, strain ubp8, active compounds read low 0.962 | S. cerevisiae deletion strains, locus YMR231W, strain pep5, active compounds read low 1.01 | S. cerevisiae deletion strains, locus YMR307W, strain GAS1, active compounds read low 1 | S. cerevisiae deletion strains, locus YNL067W, strain RPL9B, active compounds read low 1 | S. cerevisiae deletion strains, locus YNL071W, strain lat1, active compounds read low 1.01 | S. cerevisiae deletion strains, locus YNL183C, strain NPR1, active compounds read low 0.959 | S. cerevisiae deletion strains, locus YNL209W, strain ssb2, active compounds read low 1 | S. cerevisiae deletion strains, locus YNL233W, strain BNI4, active compounds read low 0.989 | S. cerevisiae deletion strains, locus YNL248C, strain rpa49, active compounds read low 1.03 | S. cerevisiae deletion strains, locus YNL250W, strain rad50, active compounds read low 0.954 | S. cerevisiae deletion strains, locus YNL271C, strain bni1, active compounds read low 0.966 | S. cerevisiae deletion strains, locus YNL298W, strain CLA4, active compounds read low 0.975 | S. cerevisiae deletion strains, locus YNL307C, strain MCK1, active compounds read low 0.972 | S. cerevisiae deletion strains, locus YNL322C, strain KRE1 (second series), active compounds read low 1.02 | S. cerevisiae deletion strains, locus YNL322C, strain KRE1, active compounds read low 0.996 | S. cerevisiae deletion strains, locus YNR049C, strain mso1, active compounds read low 1.01 | S. cerevisiae deletion strains, locus YNR052C, strain pop2, active compounds read low 0.979 | S. cerevisiae deletion strains, locus YOL006C, strain TOP1, active compounds read low 0.965 | S. cerevisiae deletion strains, locus YOL012C, strain htz1 0.596 | S. cerevisiae deletion strains, locus YOL147C, strain pex11, active compounds read low 0.982 | S. cerevisiae deletion strains, locus YOR001W, strain rrp6, active compounds read low 1 | S. cerevisiae deletion strains, locus YOR061W, strain CKA2, active compounds read low 0.985 | S. cerevisiae deletion strains, locus YOR069W, strain VPS5, active compounds read low 0.989 | S. cerevisiae deletion strains, locus YOR070C, strain gyp1, active compounds read low 1 | S. cerevisiae deletion strains, locus YOR080W, strain dia2, active compounds read low 1.01 | S. cerevisiae deletion strains, locus YOR083W, strain WHI5, active compounds read low 0.989 | S. cerevisiae deletion strains, locus YOR106W, strain vam3, active compounds read low 1.02 | S. cerevisiae deletion strains, locus YOR136W, strain idh2, active compounds read low 0.981 | S. cerevisiae deletion strains, locus YOR144C, strain elg1, active compounds read low 0.98 | S. cerevisiae deletion strains, locus YOR184W, strain ser1, active compounds read low 0.971 | S. cerevisiae deletion strains, locus YOR231W, strain MKK1, active compounds read low 0.98 | S. cerevisiae deletion strains, locus YOR265W, strain rbl2, active compounds read low 1.01 | S. cerevisiae deletion strains, locus YOR270C, strain vph1, active compounds read low 1.06 | S. cerevisiae deletion strains, locus YOR290C, strain snf2, active compounds read low 0.992 | S. cerevisiae deletion strains, locus YOR316C, strain cot1, active compounds read low 0.976 | S. cerevisiae deletion strains, locus YPL051W, strain arl3, active compounds read low 1.01 | S. cerevisiae deletion strains, locus YPL078C, strain atp4, active compounds read low 1.01 | S. cerevisiae deletion strains, locus YPL106C, strain sse1, active compounds read low 1 | S. cerevisiae deletion strains, locus YPL240C, strain hsp82, active compounds read low 1.03 | S. cerevisiae deletion strains, locus YPL241C, strain CIN2, active compounds read low 0.998 | S. cerevisiae deletion strains, locus YPL256C, strain CLN2, active compounds read low 0.957 | S. cerevisiae deletion strains, locus YPR119W, strain clb2, active compounds read low 0.978 | S. cerevisiae deletion strains, locus YPR141C, strain kar3, active compounds read low 0.968 | S. cerevisiae deletion strains, locus YPR163C, strain tif3, active compounds read low 0.972 | S. cerevisiae deletion strains, locus YPR167C, strain met16, active compounds read low 0.985 | S. cerevisiae deletion strains, strain wtn01, active compounds read low 0.967 | S. cerevisiae strains, strain wild type, active compounds read low 0.999
